# HT1080 IDH1KD tx: toxicity to HT-1080 IDH1 knockdown cells (counter line); HT-1080 IDH1 knockdown viability, ATP luminescence, 48 h; Potency, µM (doses to about 46.1 µM), usual class: cytotoxic; 2% of 360,000 active; AID 686971
#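 Cytotoxicity counter-line: IDH1KD HT-1080, 48 h, CellTiter-Glo. Curves classed by r2, magnitude and activity.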
# MCF10A rereplic: induces DNA re-replication in MCF 10a normal breast cells; MCF 10A DNA re-replication, Hoechst nuclear intensity, 48 h; Potency, µM (top dose mostly 46.1 µM), hits mostly activators; 2.9% of 350,000 active; AID 624296; note: nearly all actives have a fitted effect of over 50% in size
# KB-3-1 tox: kills parental KB-3-1 adenocarcinoma cells. KB-3-1 viability, CellTiter-Glo ATP luminescence, 72 h. Potency, µM (titrated, usually from 46.1 µM), hits mostly cytotoxic. 1.4% of 400,000 active. AID 1347075; note: nearly all actives have a fitted effect of over 60% in size
#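 Cells are dispensed, compounds pinned in, plates held at 37 °C for 72 h, then CellTiter-Glo is added and luminescence read after 10 minutes. Cell line: parental KB-3-1 in phenol-red-free DMEM, 10% FBS.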
# SW480 rerep: DNA re-replication induction in SW480 cells; SW480 DNA re-replication, Hoechst DNA content imaging, 48 h; Potency, µM (top dose mostly 46.1 µM), actives largely listed as activators; 1.8% of 340,000 active; AID 624297; note: nearly all actives have a fitted effect of over 55% in size
#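 Hoechst fluorescence of nuclei (405 nm excitation, 500-530 nm emission) measured by plate-scanning imager after 48 hr compound exposure at 37 C; re-replication scored as increased number of nuclei with elevated intensity.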
# KB-V1 MDR tox: KB-V1 MDR subline cytotoxicity | KB-V1 MDR cells viability, CellTiter-Glo, 72 h | Potency, µM (titrated, usually from 46.1 µM), usual class: cytotoxic | 3.4% of 400,000 active | AID 1347076; note: nearly all actives have a fitted effect of over 60% in size
#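 Following 72 h at 37 degrees C with compound, KB-V1 cell viability was read by CellTiter-Glo luminescence, medium being phenol-red-free DMEM plus 10% FBS; concentration-response parameters came from normalized, curve-fitted qHTS data.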
# HT1080NT lethal: kills 2HG-producing HT-1080-NT fibrosarcoma cells. 1.6% of 360,000 active. HT-1080-NT fibrosarcoma viability, CellTiter-Glo ATP luminescence, 48 h. Potency, µM (doses to about 46.1 µM), usual class: cytotoxic;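 note: NT is the 2HG producing partner of a matched IDH1 knockdown line; nearly all actives have a fitted effect of over 55% in size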
#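 Read-out is CellTiter-Glo luminescence after 10 minutes at room temperature, following 48 hours' compound treatment of HT-1080-NT cells (750 cells/well, RPMI, 5% FBS, 37 degrees C).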
# Hits are given with their value; . = inactive; ? = inconclusive; / = no result given; ! = not confirmed by another sample; [ ] = another dose, or the depositor's remark. Hits are enriched below; roughly 8% of the tested compounds scored in any of these assays. Calls come from the whole dose curve; as a rule, active = well fitted curve in the direction sought with a large enough effect; inconclusive = small, poorly fitted or top-dose-only effect, or another doubt; inactive = no such curve, though single readings can be large; an effect the other way counts as inactive or inconclusive.
SMILES,HT1080 IDH1KD tx,MCF10A rereplic,KB-3-1 tox,SW480 rerep,KB-V1 MDR tox,HT1080NT lethal
CCOc1ccc(NC(=O)CN(C)C(=O)c2ccccc2OCc2cccc(C)c2)cc1OCC,?,?,.,?,2.9µM,.
COc1cc(SC)ccc1C(=O)Nc1c(C)cccc1C,.,.,.,.,?,.
COc1ccc(C(=O)Cc2ccc(OC)c(OC)c2)c(OC)c1,.,.,.,.,13µM,.
Cc1ccc(NC(=O)c2ccc([N+](=O)[O-])o2)cc1S(=O)(=O)N1CCOCC1,6.5µM,2.1µM,?,1.5µM,?,?
Cc1c(C(=O)NCc2ccc3c(c2)OCO3)oc2ccc(Br)cc12,?,?,?,.,?,?
O=C(COc1ccccc1)Nc1ccc2nc(SCCOc3ccccc3)sc2c1,/,/,.,/,.,/
O=C(CC(C(=O)N1CCc2ccccc21)n1ccnc1)N1CCc2ccccc2C1 (stereo not drawn),?,.,.,.,8.2µM,.
CCOc1ccccc1NC(=O)Nc1cc(C(=O)NCc2ccc(C)cc2)ccc1N1CCCC1,/,/,.,/,.,/
O=C(Nc1cc(F)ccc1F)C1COc2ccccc2C1 (stereo not drawn),/,/,.,/,.,/
COc1ccc2nc3oc(C(=O)N(C)c4ccc(Cl)cc4)cc3cc2c1,/,/,.,/,.,/
Cc1ccc(NC(=O)CSc2ccc(-c3cccs3)nn2)cc1Cl,/,/,.,/,.,/
CCOc1ccc(NC(=O)CC(c2ccccc2)c2ccc(F)cc2)cc1 (stereo not drawn),.,.,.,.,18µM,.
C/C(=N\N1C(=O)c2ccccc2NC1c1ccco1)c1ccccc1O (stereo not drawn),?,4.1µM,?,?,?,?
COc1ccccc1N(Cc1ccccc1)S(=O)(=O)c1cc(C(=O)O)ccc1Cl,?,18µM,.,.,.,?
CCc1ccc(C2c3c(-c4cc(C)ccc4O)n[nH]c3C(=O)N2CCO)cc1 (stereo not drawn),/,/,.,/,.,/
Cc1ccc(C2c3cccn3CCN2S(=O)(=O)c2ccc([N+](=O)[O-])cc2)cc1 (stereo not drawn),/,/,.,/,.,/
CC1=C(C(=O)N2CCCCCC2)CC(CC(=O)NCCCCc2ccccc2)C(=O)N1CCC1=CCCCC1 (stereo not drawn),?,/,?,/,16µM,?
CC(C)CCNC(=O)CN1C(=O)CCn2nc(-c3cn(C)c4ccccc34)cc21,/,/,.,/,.,/
CCc1ccc(-n2c(=O)c3sc4ccccc4c3n(CC(=O)NCc3ccccc3)c2=O)cc1,/,/,.,/,.,/
O=C(COc1ccccc1-c1nc(-c2ccccc2)no1)Nc1ccccc1[N+](=O)[O-],/,/,.,/,.,/
O=C(Cc1ccc2c(c1)OCCO2)N1CCN(S(=O)(=O)c2cccs2)CC1,.,.,.,.,?,.
O=C(CCCN1C(=O)c2cccc3cccc(c23)C1=O)N1CCN(c2ccccc2O)CC1,.,?,?,.,6.5µM,.
N#Cc1nc(COc2ccccc2F)oc1NCCc1ccccc1,.,23µM,.,.,.,.
Cc1ccc(/C=N/Nc2ccc3ccccc3n2)o1,.,.,.,?,8.2µM,.
Cc1ccc(SCCNC(=O)c2ccc([N+](=O)[O-])c(C)c2)cc1,.,.,.,.,.,.
SMILES,HT1080 IDH1KD tx,MCF10A rereplic,KB-3-1 tox,SW480 rerep,KB-V1 MDR tox,HT1080NT lethal
Cc1cc(C)c2nc(N3CCCN(C(=O)c4ccco4)CC3)c(C#N)cc2c1,.,?,.,.,.,.
CN(CC(=O)Nc1ccc(Cl)c(C(F)(F)F)c1)CC(=O)NC1CCCCC1,.,?,.,?,.,.
Cc1ccc2c(/C=C/c3c[nH]c4ccccc34)ccnc2c1C,/,/,16µM,/,7.3µM,/
CCOC(=O)c1c(-c2ccc(OC)cc2)oc2ccc(O)cc12,?,?,.,.,?,?
COC(=O)c1ccc(C23CC4(C2)[C@H](CN(Cc2ccc(C(F)(F)F)cc2)[C@@H]4c2ccccc2)C3c2ccc(Cl)nc2)cc1 (stereo partly drawn),.,.,.,.,.,.
CCCc1cc(=O)oc2c3c(cc(OCC(=O)N[C@@H](C)C(=O)O)c12)OC(C)(C)CC3,.,.,.,.,.,.
CCN(CC)CCOC(=O)c1ccc(NC(=O)c2cc3c(=O)n(CC)c4ccccc4c3s2)cc1,/,/,.,/,.,/
Cc1ccc(S(=O)(=O)c2c(N)n(CCCO)c3nc4ccccc4nc23)cc1,.,.,.,.,.,.
C#CC[N+]1(CC#Cc2cccc(C)c2)CCCCC1,?,.,?,.,.,.
CN(CCC#N)c1ccc(/C=C(\C#N)c2ccccn2)cc1,.,?,?,.,5.2µM,.
CCOC(=O)[C@]12CCCC=C1N(CCc1ccc(OC)c(OC)c1)C(=O)[C@H](CC(=O)NCCc1ccccc1OC)C2,.,/,.,/,13µM,.
COc1ccc(OC)c(Nc2sc(C(=O)c3ccccc3)c(N)c2S(=O)(=O)c2ccccc2)c1,/,/,.,/,.,/
COc1cccc(-c2nnc3n2N=C(c2cccc(Br)c2)CS3)c1,.,.,.,.,?,.
COc1ccccc1-c1nc2cc3ccccc3cc2nc1-c1ccccc1OC,.,?,.,9.2µM,.,.
Cc1cccc(N(Cc2ccccc2)C(=O)CSC(C)C(=O)Nc2cc(C)on2)c1 (stereo not drawn),.,?,?,.,14.6µM,.
CCC(C(=O)N1CCN(c2ccccc2)CC1)n1nc(C)n2c(cc3sccc32)c1=O (stereo not drawn),/,/,18.4µM,/,?,/
CCOc1ccccc1N1C(=O)CC(Sc2n[nH]c(-c3ccccc3)n2)C1=O (stereo not drawn),?,15µM,.,?,.,.
C=CCOc1ccc(CN(C)C(=O)c2ccc(CNS(=O)(=O)c3ccc(C)c(C)c3)cc2)cc1,?,?,13µM,.,?,?
COc1ccc(Nc2cc(C)nc3nc(C)nn23)c(OC)c1,.,.,.,.,.,.
CCCOc1c(OC)cccc1C1CC(=O)Nc2cc3c(cc21)OCO3 (stereo not drawn),.[9.24 µM],5.8µM,10µM,16µM,16µM,?
Cc1cc2c(cc1S(=O)(=O)N1CCN(c3cccc(C(F)(F)F)c3)CC1)OCC(=O)N2,.,23µM,.,?,.,.
Cc1ccc(Cn2ccc(NC(=O)c3cc(-c4ccc(Cl)cc4)on3)n2)cc1,.,.,.,.,.,.
Cn1cc(-c2cc3n(n2)CCC(=O)N3CC(=O)NCc2ccc(Cl)cc2)c2ccccc21,/,/,.,/,.,/
O=C(Cn1c(=O)oc2cc(S(=O)(=O)NC3CCCC3)ccc21)Nc1ccc(F)c(F)c1,/,/,.,/,.,/
